Screens from PubChem.
C diff growth – blocks growth of Clostridium difficile; Clostridium difficile clinical isolate growth, OD600, 24 h; active compounds read low; growth activity, negative = inhibition, % at 16 µg/mL (by protocol); 86,000 compounds, 0.25% hits; AID 1259249;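 active = mean growth activity at or below -80% and every replicate also at or below -80%; inconclusive = mean at or below -80% but some replicate above -80%; inactive = mean growth activity above -80%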;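 note: 0% = DMSO wells and -100% = levofloxacin 16 µg/mL wells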
Pf Dd2 growth – inhibitors of Plasmodium falciparum Dd2 growth. P. falciparum Dd2 growth, SYBR Green, 72 h; active compounds read low. activity change, % at 10 µM. 94,000 compounds, 2.3% hits. AID 1159554; in the data active = activity change below about -80%; inconclusive = no clear call, values can overlap the other calls
T cruzi growth-1 – inhibitors of T. cruzi proliferation | T. cruzi beta-gal in NIH3T3, GalScreen luminescence, 90 h | inhibition, % at 8.34 µM | 77,000 compounds, 5.9% hits;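 active = mean inhibition above about 93%, with at least 55% of replicates each passing it, limit read from the data, passing the limit was not always enough; inconclusive = only one of those two conditions holds; inactive = neither condition holds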
T cruzi growth-2 – blocks T. cruzi growth in NIH3T3 host cells | shares compounds with T cruzi growth-1 | T. cruzi beta-gal in NIH3T3, GalScreen luminescence, 90 h | inhibition, % at 8.35 µM | 5,600 compounds, 72% hits;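 active = mean replicate inhibition above about 95% and at least 55% of replicates individually reaching it, limit read from the data; inconclusive = only one of the two criteria is met; inactive = neither criterion is met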
T cruzi growth-3 – inhibitors of T. cruzi proliferation. T. cruzi beta-gal in NIH3T3, GalScreen luminescence, 90 h. shares compounds with T cruzi growth-1. inhibition, % at 2.09 µM. 5,600 compounds, 21% hits;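 active = mean inhibition above about 95%, with at least 55% of replicates also reaching it, limit read from the data; inconclusive = meets just one of the two conditions; inactive = meets neither condition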;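 note: plate controls were neutral control median for no effect and positive control median for full effect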
3T3 cytotox – cytotoxicity in mouse NIH/3T3 fibroblasts | shares compounds with T cruzi growth-1 | NIH/3T3 viability, CellTiter-Glo ATP luminescence, 90 h | cytotoxicity (signal decrease), % at 8.35 µM | 5,600 compounds, 14% hits | AID 651742;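 active = mean signal decrease across replicates above about 35% based on untreated-well scatter, with enough replicates individually passing, limit read from the data; inconclusive = no rule stated though some were filed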;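 note: 0% = median of neutral control wells and 100% = median of positive control wells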
3T3 cytotox 2 – kills mouse NIH/3T3 fibroblasts; shares compounds with T cruzi growth-1; NIH/3T3 viability, CellTiter-Glo ATP luminescence, 90 h; inhibition, % at 24.9 µM; 5,600 compounds, 56% hits;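 active = mean loss of cell viability signal at or above a set limit, and enough replicates individually reaching it; inconclusive = meets only the mean limit or only the replicate share; inactive = meets neither condition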;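 note: 0% = median of neutral control wells and 100% = median of positive control wells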
Active calls of the source: *; ? = inconclusive; · = no result shown. Shown are actives, neighbours in structure and some others; about 6.7% of the full set was active somewhere.

SMILES	C diff growth	Pf Dd2 growth	T cruzi growth-1	T cruzi growth-2	T cruzi growth-3	3T3 cytotox	3T3 cytotox 2
C[C@@H]1CN([C@H](C)CO)C(=O)c2cc(NC(=O)Nc3ccc(F)cc3)ccc2O[C@@H](C)CCCCO[C@H]1CN(C)S(=O)(=O)c1ccccc1	4	-76	?	·	·	·	·
COCCNC(=O)C[C@@H]1CC[C@@H]2[C@H](COc3ccc(NC(=O)C4CCOCC4)cc3C(=O)N2C)O1	-2	-39	-6	·	·	·	·
O=S(=O)(c1ccccc1)N1CC[C@H]2[C@H](CO)Nc3ccc(-c4ccccc4F)cc3[C@H]21	71	61	102*	101*	69	59*	67*
CN1c2ccc(-c3ccccc3)cc2[C@H]2[C@H](CCN2C(=O)c2ccccc2)[C@H]1CO	6	-23	48	·	·	·	·
Cc1ccc(S(=O)(=O)N(C)C[C@H]2OCCCC[C@@H](C)Oc3ccc(NC(=O)C4CCCCC4)cc3C(=O)N([C@@H](C)CO)C[C@H]2C)cc1	-4	-57	29	·	·	·	·
Cc1noc(C)c1NC(=O)Nc1ccc2c(c1)C(=O)N([C@H](C)CO)C[C@H](C)[C@H](CN(C)C(=O)Cc1ccccc1)OCCCC[C@H](C)O2	-3	-3	106*	35	23	-8	-13
C[C@@H]1CCCCO[C@@H](CN(C)Cc2ccc(C(=O)O)cc2)[C@H](C)CN([C@@H](C)CO)C(=O)c2cc(N(C)C)ccc2O1	1	24	29	·	·	·	·
N#C[C@@H]1[C@@H](c2ccc(/C=C/c3ccccc3)cc2)[C@@H](CO)N1C(=O)C1CCCC1	5	26	26	·	·	·	·
COc1cccc(C#Cc2ccc([C@@H]3[C@H]4CN(C(=O)c5ccccc5)CC(=O)N4[C@H]3CO)cc2)c1	-5	-48	·	·	·	·	·
C[C@H]1CN([C@@H](C)CO)S(=O)(=O)c2ccc(C#CCC3CCCC3)cc2O[C@@H]1CN(C)C(=O)CN(C)C	4	-72	122	·	·	·	·
COc1ccc(NC(=O)Nc2ccc3c(c2)C(=O)N([C@@H](C)CO)C[C@@H](C)[C@H](CN(C)S(=O)(=O)c2ccc(OC)cc2)OCCCC[C@H](C)O3)cc1	-1	-75	16	·	·	·	·
C[C@H]1CN([C@@H](C)CO)S(=O)(=O)c2ccc(/C=C/c3ccccc3)cc2O[C@H]1CN(C)CC1CC1	19	-84*	103*	106*	74	33	105*
CN1c2ccc(-c3ccc(F)cc3)cc2[C@@H]2[C@@H](CCN2C(=O)c2ccncc2)[C@H]1CO	-9	34	93	·	·	·	·
C[C@@H]1CN([C@H](C)CO)S(=O)(=O)c2ccc(Br)cc2O[C@H]1CN(C)C(=O)CN(C)C	-1	24	-18	·	·	·	·
COc1ccc(NC(=O)Nc2ccc3c(c2)[C@H]2C[C@H](CC(=O)O)O[C@@H](CO)[C@H]2O3)cc1	·	50	-12	·	·	·	·
C[C@H]1CCCCO[C@@H](CN(C)CC2CCCCC2)[C@@H](C)CN([C@@H](C)CO)C(=O)c2cc(NC(=O)Nc3ccc4c(c3)OCO4)ccc2O1	-6	-81*	99*	?	109*	41*	106*
O=C(C[C@@H]1C[C@@H]2c3cc(NS(=O)(=O)c4ccc(F)cc4)ccc3O[C@@H]2[C@@H](CO)O1)NCc1ccc(Oc2ccccc2)cc1	·	-63	18	·	·	·	·
C[C@@H]1CCCCO[C@@H](CN(C)Cc2ccc(C(=O)O)cc2)[C@@H](C)CN([C@H](C)CO)C(=O)c2cc(N(C)C)ccc2O1	2	41	50	·	·	·	·
C[C@H](CO)N1C[C@H](C)[C@H](CN(C)C(=O)C2CCOCC2)Oc2cc(C3=CCCCC3)ccc2S1(=O)=O	2	-9	·	·	·	·	·
C[C@H](CO)N1C[C@H](C)[C@H](CN(C)Cc2ccncc2)OCCCC[C@H](C)Oc2ccc(NC(=O)Cc3ccccc3)cc2C1=O	-6	-2	103*	96*	82	8	8
Cc1noc(C)c1S(=O)(=O)Nc1ccc2c(c1)C(=O)N([C@@H](C)CO)C[C@@H](C)[C@H](CN(C)Cc1ccc3c(c1)OCO3)OCCCC[C@H](C)O2	10	-70	61	·	·	·	·
C/C=C/c1ccc2c(c1)O[C@H](CN(C)Cc1cccc(F)c1)[C@@H](C)CN([C@@H](C)CO)S2(=O)=O	28	-20	·	·	·	·	·
COc1ccccc1-c1ccc2c(c1)O[C@@H](CN(C)C)[C@@H](C)CN([C@H](C)CO)S2(=O)=O	-4	-5	-3	·	·	·	·
CN1c2ccc(-c3cccc(C#N)c3)cc2[C@@H]2[C@@H](CCN2S(=O)(=O)c2cccc(F)c2)[C@@H]1CO	4	28	25	·	·	·	·
COc1ccccc1-c1ccc2c(c1)O[C@@H](CN(C)S(=O)(=O)c1ccccc1)[C@H](C)CN([C@@H](C)CO)S2(=O)=O	5	?	98*	104*	92	47*	38*
SMILES	C diff growth	Pf Dd2 growth	T cruzi growth-1	T cruzi growth-2	T cruzi growth-3	3T3 cytotox	3T3 cytotox 2
C[C@@H]1CN([C@@H](C)CO)S(=O)(=O)c2ccc(C3=CCCC3)cc2O[C@@H]1CN(C)S(=O)(=O)c1ccc(F)cc1	5	-13	119*	106*	75	29	31*
CN1c2ccc(C#Cc3cccnc3)cc2[C@H]2[C@H](CCN2S(=O)(=O)c2ccc(F)cc2)[C@H]1CO	-4	?	97*	102*	111*	37*	42*
CCC(=O)N(C)C[C@@H]1Oc2cc(C#CCC(C)C)ccc2S(=O)(=O)N([C@@H](C)CO)C[C@H]1C	-12	-13	51	·	·	·	·
Cc1ccc(S(=O)(=O)Nc2ccc3c(c2)C(=O)N([C@H](C)CO)C[C@H](C)[C@H](CN(C)C(=O)Nc2ccc4c(c2)OCO4)O3)cc1	·	3	31	·	·	·	·
O=C(C[C@H]1CC[C@@H](NS(=O)(=O)c2ccc(F)cc2)[C@H](CO)O1)NC1CCC1	0	13	119*	47	28	8	15
CCCNC(=O)N1C[C@@H](O)COC[C@@H]2O[C@H](CC(=O)O)CC[C@H]21	4	27	38	·	·	·	·
CN1C(=O)c2cc(NC(=O)c3ccc(C(F)(F)F)cc3)ccc2OC[C@@H]2O[C@@H](CC(=O)NC3Cc4ccccc4C3)CC[C@H]21	36	-12	100*	106*	49	?	43*
C[C@H]1CCCCO[C@H](CN(C)S(=O)(=O)c2ccc(Cl)cc2)[C@@H](C)CN([C@@H](C)CO)C(=O)c2cc(NC(=O)NC3CCCCC3)ccc2O1	2	·	87	·	·	·	·
Cc1noc(C)c1S(=O)(=O)Nc1ccc2c(c1)C(=O)N([C@H](C)CO)C[C@@H](C)[C@@H](CN(C)CC1CCCCC1)OCCCC[C@H](C)O2	10	5	6	·	·	·	·
